Screening results: PubChem, National Center for Advancing Translational Sciences (NCATS)
KDM5B inh: blocks human KDM5B histone demethylase activity. AID 1347165. KDM5B demethylase, FDH-coupled NADH fluorescence (FDH is formaldehyde dehydrogenase). actives 2.6% (n = 220,000). Potency, µM (top dose mostly 57.7 µM), usual class: inhibitors; active = well fitted inhibition curve with a large enough effect; also: 0% is about no effect; nearly all actives have a fitted effect of over 70% in size
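Compound dilutions met 200 nM (final) KDM5BΔAP for 10 min at room temperature before substrate addition. The substrate mix held 12.5 µM H3K4me3 with cofactors 25 µM α-ketoglutarate and 50 µM Fe²⁺. NADH signal gain over 30 min defined activity.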
* = called active by the depositor; i = inactive. This is one part of a sample in which hits are shown more often than they occur. Potency is read from the fitted curve at half-maximal effect.

SMILES	KDM5B inh
Cc1n[nH]c(C)c1CNC(=O)C1CCN(C(=O)c2ncn3c2COC(c2ccc(F)cc2)C3)CC1 (centres undefined)	i
CC(C)N1C(=O)C(Cc2nc3ccccc3c(=O)n2C)c2cc(Br)ccc21 (centres undefined)	i
COc1ccc2[nH]cc(C(C(=O)O)N3CCCCCC3)c2c1 (centres undefined)	i
COc1ccc(NC(=O)Cn2ccn3nc(-c4ccccc4)c(CO)c3c2=O)cc1OC	i
CCc1noc(CN2CCC(c3nc4ccccc4s3)CC2)n1	i
CC(C)Cn1nc(C(=O)N2CCCC(c3nc4ccccc4s3)C2)c2ccccc2c1=O (centres undefined)	i
Cc1ccc(-n2c(=O)c3sccc3n(CC(=O)N3CCCCC3C)c2=O)c(C)c1 (centres undefined)	i
CCOC(=O)c1sc2ccccc2c1S(=O)(=O)Nc1cccc(OC)c1	i
O=C(NCc1cccnc1)c1ccc2ccccc2c1	i
CCC(C)(C)C1CCc2c(sc(NC(C)=O)c2C#N)C1 (centres undefined)	i
Cc1c(OS(C)(=O)=O)ccc2c3c(c(=O)oc12)CCCC3	i
O=C(O)C/C(=C/c1ccsc1)c1nc2ccccc2s1	i
COc1ccc(CC(=O)NC2CCN(c3cn[nH]c(=O)c3)CC2)cc1	i
O=C(COc1ccccc1)N[C@H]1CO[C@H]2[C@@H]1OC[C@H]2OC(=O)Nc1cccc2ccccc12	i
CC(=O)c1cccc(NC(=O)CSc2nnc3ccc(-c4ccc(Cl)cc4)nn23)c1	i
CC(C)(C)c1cnc([C@@H]2COCCN2Cc2ccccc2O)[nH]1	i
CN(C)CCCNc1oc(-c2ccco2)nc1S(=O)(=O)c1ccc2c(c1)OCCO2	i
CC(C)Oc1ccc(C(=O)N2CCc3c(sc4ncnc(N)c34)C2)cc1	i
C[S+](=O)([O-])c1ccc(-c2nccc3c(=O)cc(-c4cccnc4)oc23)cc1	35µM*
Cc1nn(CC(=O)N2CCCC2)c(=O)c2nc(C(C)C)sc12	i
CCCn1nc(C(=O)NCc2cccc(Cl)c2)c2ccccc2c1=O	i
O=C(CC1CCOCC1)NCC1CCN(Cc2ccccc2F)CC1	i
CCn1nc(C(=O)Nc2ccc(OC)c(Oc3ccc(OC)cc3)c2)c2ccccc2c1=O	i
COc1ccc(-c2cc(N3CCCN(C(=O)c4ccc(NC(C)=O)cc4)CC3)n[nH]2)cc1	i
COc1cccc(CCC(=O)N2CCCC(CN3CCC(C)CC3)CC2)c1 (centres undefined)	i
SMILES	KDM5B inh
Clc1cccc(CNc2n[nH]c(-c3ccco3)n2)c1	i
CCOc1ccc(C2Cn3nnc(-c4nc(-c5cccc(Cl)c5)no4)c3CO2)cc1 (centres undefined)	i
Cn1cc(-c2ccc3c(n2)CN(Cc2ccc(C(F)(F)F)cc2)C(=O)CO3)cn1	i
O=C(Nc1ccccc1C(=O)NCc1ccccc1)c1ccccn1	i
Cn1ncc2c(C(=O)NC3CC3)cc(-c3cc(Cl)cc(Cl)c3)nc21	i
O=C(NCc1ccc(C(F)(F)F)cc1)c1ccc(CN2CCCCC2)cc1	i
COc1ccc(Cl)cc1-c1ncc2c(n1)OCCN(c1ccccc1)C2=O	28µM*
CS(=O)(=O)c1cccc(C(=O)Nc2ccc(N3CCOCC3)cc2)c1	i
CC(=O)c1ccc(N2CCN(C(C(=O)O)c3c[nH]c4ccc(OCc5ccccc5)cc34)CC2)cc1 (centres undefined)	i
COc1ccc(NC2CCCN(CC(=O)Nc3ccc(C)cn3)C2)cc1 (centres undefined)	16µM*
Cc1cccc(NC(=O)N2CCc3c(c4cc(F)ccc4n3C)C2)c1	32µM*
CC(C)CNc1ccc2c(n1)C(C)(C(=O)N1CCOCC1)CN(Cc1ccccc1)C2 (centres undefined)	32µM*
CCC(NC(=O)c1ccc2nc(-c3ccc(F)cc3)cn2c1)c1cccnc1 (centres undefined)	28µM*
N#Cc1ccc2nc([C@H]3CCN(Cc4ccccn4)C3)[nH]c2c1	35µM*
COc1ccccc1N1CCCc2ncc(C(=O)N(C)Cc3ccccc3)cc21	35µM*
COc1ccc(-c2noc([C@@H]3CCCN3C(=O)Cc3cccc(F)c3)n2)cc1OC	25µM*
Cc1ccc(C(=O)N2CCCC(c3nn[nH]n3)C2)cn1 (centres undefined)	22µM*
COc1ccc(C(=O)/C(=C/c2ccco2)c2nc3ccccc3o2)cc1	i
O=C(NCCCc1ccncc1)C1CCC(=O)N(Cc2cccc(C(F)(F)F)c2)C1 (centres undefined)	i
O=C1CCCC2=C1C(c1cccc(OCc3ccc(Cl)cc3)c1)C1=C(CCCC1=O)O2	i
Cc1noc2c(NCCc3ccccn3)cc(-c3cccnc3)nc12	i
CCCN(CC(F)(F)F)C(=O)CNC(=O)Cc1ccccc1	i
COc1ccccc1-c1cc(C(=O)NCCc2ccc(Cl)cc2)c2cnn(C)c2n1	79µM*
COc1cc(CN2CCCC23Cc2ccccc2CNC3=O)ccc1F (centres undefined)	i
Cc1nc(-c2ccc(F)cc2)n(Cc2cccc(F)c2)c(=O)c1CCO	i
SMILES	KDM5B inh
O=C(NCc1cccs1)C(c1ccccc1)c1ccccc1	i
O=CNc1ccc(O)cc1	i
Cn1cccc1CN1CCC2(CC1)CC(=O)c1ccccc1O2	25µM*
COc1nccnc1NC1CCN(C(=O)COc2ccccc2C)CC1	32µM*
COc1ccc(CN2CCNc3cnc(OCc4cccnc4)cc3C2)cc1O	i
CCc1ccc(Nc2nc(-c3ccccc3F)no2)cc1	i
CCc1noc(-c2cccn3c(CNC(=O)Cc4ccccc4Cl)nnc23)n1	20µM*
CC(C)N(c1ccccc1)c1ccc(NC(=O)c2cc(=O)c3ccccc3o2)cc1	i
CC(C)c1noc(-c2cccn3c(CNC(=O)c4ccccc4Cl)nnc23)n1	10µM*
COc1ccccc1CCC(=O)NC1CCN(c2cc(-c3ccccc3)[nH]n2)CC1	i
O=C1Nc2ccccc2C12CCN(Cc1ccccc1)C2 (centres undefined)	i
Cc1cccc(C(=O)O)c1NC(=O)c1ccco1	i
COc1cccc(CNC(=O)Cn2c(=O)[nH]c3c(-c4ccccc4F)c[nH]c3c2=O)c1	i
COc1ccccc1C(=O)N1CCC(Oc2ncccc2C(=O)N2CCCCC2)C1 (centres undefined)	i
Cc1nc(-c2ccccc2)nc2sc3c(=O)[nH]cnc3c12	i
Cc1cn2nc(C(=O)N3CCCC3)cc2c(N2CCSCC2)n1	28µM*
NC(=O)/C(=C/c1ccc(O)cc1)NC(=O)c1ccco1	i
CCc1noc(-c2cccn3c(CNC(=O)Cc4ccc(Cl)cc4)nnc23)n1	25µM*
O=C(CNc1nc(-c2ccccc2)nc2ccccc12)N1CCCC1	i
O=C(N[C@H]1CCN2C(=O)c3cc(-c4ccccc4F)ccc3NC(=O)[C@H]12)C1CCCC1	i
O=C(Nc1cccnc1)c1ccc2c(c1)OCCN(c1cccc(OC(F)(F)F)c1)C2	i
CC(C)(C)c1cc(C=O)c(O)c(C(C)(C)C)c1	i
